Shown are actives, neighbours in structure and some others; about 19% of the full set was active somewhere.
TDP1 cell noCPT – qHTS for Inhibitors of human tyrosyl-DNA phosphodiesterase 1 (TDP1): qHTS in cells in absence of CPT; DT40 Tdp1-/- hTDP1 cells, no CPT, ATP luminescence, 48 h; Potency, µM (series often up to 46.2 µM), inactives show at the top dose activity change, negative = growth inhibition, usual class: inhibitors; 420,000 compounds, 15% hits; note: potency is the fitted concentration of half-maximal effect; nearly all actives have a fitted effect of over 55% in size
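Growth of hTDP1-complemented DT40 Tdp1-knockout cells is measured by ATP luminescence after at least 48 hr compound exposure at 37 °C, with DMSO substituting for the 20 nM CPT used in the parallel screen.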
IL1B secr inh – blocks inflammasome-driven IL-1 beta release | THP-1 LPS/ATP IL-1B secretion, AlphaLISA, 16 h; stronger effect = lower value | activity change, % at 57.5 µM | 360,000 compounds, 4.7% hits | AID 743279; in the data active = activity change below about -50%; inconclusive = mostly about -30% to -49%
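THP-1 cells pretreated 1 hr with compounds (up to 57.5 uM final), then stimulated with LPS (250 ng/mL final) plus ATP (1.25 mM final); secreted IL-1B measured by AlphaLISA after 16 hr, decreased signal indicating inhibition.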
HT1080-NT tox – kills 2HG-producing HT-1080-NT fibrosarcoma cells; HT-1080-NT fibrosarcoma viability, CellTiter-Glo ATP luminescence, 48 h; 360,000 compounds, 1.6% hits; Potency, µM (highest dose often 46.1 µM), for inactives: top-dose activity, negative = less viability, usual class: cytotoxic; AID 686970;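 note: NT is the 2HG producing partner of a matched IDH1 knockdown line; potency is the fitted concentration of half-maximal effect; 0% = DMSO-treated cells and -100% = media-only wells without cells; nearly all actives have a fitted effect of over 55% in size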
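750 cells/well, RPMI + 5% FBS; 2 h settle, compound pin-transfer, 48 h at 37 degrees C. CellTiter-Glo 10 min RT, luminescence. Normalized to DMSO and media-only wells.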
DT40 TDP1 CPT – DT40-hTDP1 cell growth loss with CPT | chicken DT40 Tdp1-/-;hTDP1 cells + 20 nM CPT, ATP luminescence, 48 h | Potency, µM (top dose mostly 46.2 µM), inactives show at the highest dose activity change, negative = growth inhibition, actives largely listed as inhibitors | 420,000 compounds, 12% hits | AID 686979; note: potency is the fitted concentration of half-maximal effect; nearly all actives have a fitted effect of over 55% in size
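Cell growth measured by CellTiter-Glo luminescence after a minimum 48 h, 37 C compound exposure with 20 nM CPT in Tdp1-knockout DT40 cells stably expressing hTDP1, seeded 400/well; qHTS titration format.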
ELG1 repair inh – blocks ELG1-dependent DNA repair in HEK293T cells; HEK293T ELG1-luciferase reporter, luminescence, 16 h; DNA damage induced by 5-fluorouridine; Potency, µM (titrated, usually from 46.1 µM), inactives show at the top dose activity change, negative = inhibition, hits mostly inhibitors; 330,000 compounds, 2.3% hits; note: potency is the fitted concentration of half-maximal effect; nearly all actives have a fitted effect of over 55% in size
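Quantitative HTS, concentration-response format. 2,000 cells/well co-treated with 5-fluorouridine and compound, 16 hr in 5% CO2 at 37 °C; ONE-Glo luminescence read after 30 min.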
HT1080 IDH1KD tx – toxicity to HT-1080 IDH1 knockdown cells (counter line); 360,000 compounds, 2% hits; Potency, µM (doses to about 46.1 µM), without a hit: at the highest dose activity, negative = toxicity, usual class: cytotoxic; HT-1080 IDH1 knockdown viability, ATP luminescence, 48 h;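 note: potency is the fitted concentration of half-maximal effect; 0% = DMSO wells and -100% = cell-free medium wells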
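After a 2 h attachment period, IDH1KD HT-1080 cells took pin-transferred compound for 48 h at 37 °C; ATP-based luminescence after 10 min room-temperature reagent incubation reported viability.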
* = called active by the depositor; ? = inconclusive; . = no result given; ! = not confirmed by another sample; [ ] = dose if it differs, or a comment. Unless noted, calls come from the whole dose curve; as a rule, active = well fitted curve in the direction sought with a large enough effect; inconclusive = small, poorly fitted or top-dose-only effect, or another doubt; inactive = no such curve, though single readings can be large; an effect the other way counts as inactive or inconclusive. Unless noted, % is set by controls: 0 for no effect and ±100 for the full control effect.

SMILES	TDP1 cell noCPT	IL1B secr inh	HT1080-NT tox	DT40 TDP1 CPT	ELG1 repair inh	HT1080 IDH1KD tx
C/C(Cn1nnc([N+](=O)[O-])n1)=N\NC(=O)c1ccc(O)cc1	13µM*	41	?	15µM*	?	-9%
Cc1cc(=O)oc2cc(OCC(=O)N3CCN(c4ccccc4)CC3)ccc12	0%	0	0%[9.24 µM]	-12%	1%	9%
Cn1c(=O)n(C)c2cc(N3CCOCC3)c(NS(=O)(=O)c3cccc(C#N)c3)cc21	?	.	.	18µM*	.	.
CSCC(C)N1CCC(N2CCC(C(=O)NCc3ccccn3)CC2)CC1 (stereo not drawn)	16%	-6	3%	4%	11%	-4%
Cc1cccc(NC(=O)c2ccc3c(c2)OCCO3)c1	?	1	?	-25%	?	-24%
Cc1ccc(C)c(NC(=O)Cn2c(=O)n(CCC(=O)NCc3ccc4c(c3)OCO4)c(=O)c3ccccc32)c1	-14%	.	.	-17%	.	.
COc1ccc(C(=O)Nc2ccc(-c3cc4ccccc4oc3=O)c(C)c2)cc1OC	16µM*	.	.	18µM*	.	.
COc1ccc(-c2nc3sc(CCNC(=O)c4cc(OC)c(OC)c(OC)c4)c(C)n3n2)cc1	16µM*	.	.	23µM*	.	.
Cc1nc(Sc2ccc(Br)cc2)c(C#N)c(C)c1[N+](=O)[O-]	9.2µM*	-105*	?	21µM*	-5%	?
Cc1nn(Cc2ccc(Cl)cc2Cl)c(C)c1NC(=O)c1nn(C)cc1Cl	9.2µM*	0	6%	8.2µM*	-21%	-12%
CCN1CCC(N[C@H]2C[C@@H](C(=O)NC)N(Cc3cccc4ccccc34)C2)CC1	?	.	.	-8%[9.04 µM]	.	.
Cc1c(C)n(Cc2ccccc2)c2ncnc(N)c12	23µM*	-6	-7%	15µM*	16µM*	-14%
O=C(c1ccc(F)cc1)c1cn(Cc2ccccc2F)c2cc3c(cc2c1=O)OCCO3	21µM*	.	.	?	.	.
CCC(=O)N1CCc2cc(S(=O)(=O)CCC(=O)N3CCN(c4cccc(C)c4C)CC3)ccc21	-14%	.	.	-5%	.	.
Cc1ccc(S(=O)(=O)N(CCC(=O)O)c2ccccc2)cc1	0%	0	8%	-5%	14%	17%
CC1(c2nnnn2Cc2ccccc2)CCC(=O)N1CCCn1ccnc1 (stereo not drawn)	-7%	-1	3%	-13%	.	15%
O=C(Cn1[nH]c(=O)c2ccccc2c1=O)N1CC=C(c2ccccc2)CC1	16µM*	-12	-20%	11µM*	?	-18%
CC(=O)Nc1cccc(NC(=O)CCN2C(=O)c3ccccc3S2(=O)=O)c1	-6%	3	-1%	2%	15%	3%
CN(Cc1ccccc1)Cc1ccccc1	-14%	.	.	19%	.	.
CN1CCN(CCOc2ccc(-c3ccccc3)cc2)CC1	?	-59*	-14%	?	?	-9%
Cc1ccc(S(=O)(=O)NC(=O)C2(C)CCN2C(=O)Cc2cccs2)nc1 (stereo not drawn)	-3%	4	21%	8%	.	7%
Cc1cc(Nc2ccccc2)nc(NCc2ccccc2)n1	4.1µM*	-88*	?	8.2µM*	4.6µM*	23µM*
Cc1ccccc1-c1cc(C(=O)O)n(CC2CC(c3cccnc3)=NO2)n1 (stereo not drawn)	20%	0	6%	17%	29%	3%
CC(C)NC(=O)COc1ccc(Cl)cc1Cl	-22%	?	-3%	?	-19%	0%

Source: PubChem (National Center for Advancing Translational Sciences (NCATS))
